Sampled rows, rich in hits. Any-hit rate of the full collection: about 6.8%.
Pf Dd2 inh – inhibitors of Plasmodium falciparum Dd2 growth; P. falciparum Dd2 growth, SYBR Green, 72 h; hits give low values; activity change, % at 10 µM; 2.3% of 94,000 active; AID 1159554; in the data active means activity change below about -80%; inconclusive means no clear call, values can overlap the other calls
T cruzi growth-1 – inhibitors of T. cruzi proliferation; AID 624255; T. cruzi beta-gal in NIH3T3, GalScreen luminescence, 90 h; 5.9% of 77,000 active; inhibition, % at 8.34 µM;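 active means mean inhibition above about 93%, with at least 55% of replicates each passing it, limit read from the data, passing the limit was not always enough; inconclusive means only one of those two conditions holds; inactive means neither condition holds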
C diff HTS – C. difficile growth inhibition | Clostridium difficile clinical isolate growth, OD600, 24 h; hits give low values | growth activity, negative = inhibition, % at 16 µg/mL (by protocol) | 0.25% of 86,000 active | AID 1259249;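 active means mean growth activity at or below -80% and every replicate also at or below -80%; inconclusive means mean at or below -80% but some replicate above -80%; inactive means mean growth activity above -80%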;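 further: 0% = DMSO wells and -100% = levofloxacin 16 µg/mL wells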
T cruzi growth-2 – blocks T. cruzi growth in NIH3T3 host cells | shares compounds with T cruzi growth-1 | T. cruzi beta-gal in NIH3T3, GalScreen luminescence, 90 h | inhibition, % at 8.35 µM | 72% of 5,600 active | AID 651739;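 active means mean replicate inhibition above about 95% and at least 55% of replicates individually reaching it, limit read from the data; inconclusive means only one of the two criteria is met; inactive means neither criterion is met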
T cruzi growth-3 – inhibitors of T. cruzi proliferation | AID 651740 | shares compounds with T cruzi growth-1 | inhibition, % at 2.09 µM | T. cruzi beta-gal in NIH3T3, GalScreen luminescence, 90 h | 21% of 5,600 active;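 active means mean inhibition above about 95%, with at least 55% of replicates also reaching it, limit read from the data; inconclusive means meets just one of the two conditions; inactive means meets neither condition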;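 further: plate controls were neutral control median for no effect and positive control median for full effect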
NIH3T3 tox – NIH/3T3 (mouse) viability loss; shares compounds with T cruzi growth-1; NIH/3T3 viability, CellTiter-Glo ATP luminescence, 90 h; cytotoxicity (signal decrease), % at 8.35 µM; 14% of 5,600 active;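 active means mean signal decrease across replicates above about 35% based on untreated-well scatter, with enough replicates individually passing, limit read from the data; inconclusive means no rule stated though some were filed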;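 further: 0% = median of neutral control wells and 100% = median of positive control wells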
NIH3T3 tox 2 – NIH/3T3 (mouse) viability loss. shares compounds with T cruzi growth-1. NIH/3T3 viability, CellTiter-Glo ATP luminescence, 90 h. 56% of 5,600 active. inhibition, % at 24.9 µM;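 active means mean loss of cell viability signal at or above a set limit, and enough replicates individually reaching it; inconclusive means meets only the mean limit or only the replicate share; inactive means meets neither condition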;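 further: 0% = median of neutral control wells and 100% = median of positive control wells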
* marks the source's active call; other numbers are inactive results; ? = inconclusive; . = no result given; ! = not active in a repeat.

SMILES	Pf Dd2 inh	T cruzi growth-1	C diff HTS	T cruzi growth-2	T cruzi growth-3	NIH3T3 tox	NIH3T3 tox 2
CO[C@H]1CN(C)C(=O)c2cc(C#N)ccc2OC[C@H]2O[C@@H](CC[C@H]2OC)CCN(C)C(=O)[C@@H]1C	7	-52	.	.	.	.	.
C[C@@H]1CN([C@H](C)CO)C(=O)c2cc(NS(=O)(=O)c3cccs3)ccc2O[C@H]1CN(C)C	-4	43	0	.	.	.	.
CO[C@@H]1CC[C@@H]2CCN(C)C(=O)[C@@H](C)[C@H](OC)CN(C)C(=O)c3cccc(C#N)c3OC[C@@H]1O2	27	5	.	.	.	.	.
C[C@@H]1CN([C@@H](C)CO)C(=O)c2cc(NC(=O)Cc3ccccc3)ccc2O[C@@H](C)CCCCO[C@@H]1CN(C)S(=O)(=O)c1ccc(Cl)cc1	-85*	111*	-1	101*	65	-3	-2
CN(C)C(=O)c1cccc(-c2ccc3c(c2)[C@@H]2[C@@H](CCN2S(=O)(=O)c2cn(C)cn2)[C@H](CO)N3)c1	29	?	-3	96*	66	-11	-23
COc1ccc2c3c([nH]c2c1)[C@H](CO)N(Cc1ccncc1)CC31CN(S(C)(=O)=O)C1	-43	.	15	.	.	.	.
C[C@@H]1CN([C@H](C)CO)C(=O)c2cccc(NC(=O)c3ccc(-c4nccs4)cc3)c2O[C@@H]1CN(C)Cc1ccc(-c2ccccc2)cc1	-65	36	56	.	.	.	.
CC(C)C#Cc1ccc2c(c1)O[C@H](CN(C)Cc1cccnc1)[C@H](C)CN([C@@H](C)CO)S2(=O)=O	-28	104*	0	98*	56	?	65*
COc1cccc(S(=O)(=O)Nc2ccc3c(c2)[C@H]2C[C@H](CC(=O)NC4CCCCC4)O[C@H](CO)[C@H]2O3)c1	-37	124*	-5	?	-11	-3	7
COCCNC(=O)C[C@H]1C[C@H]2c3cc(NC(=O)C4CCC4)ccc3O[C@H]2[C@@H](CO)O1	16	.	10	.	.	.	.
O=C(c1ccc(F)cc1)N1CC(=O)N2[C@H](CO)[C@@H](c3ccc(C#CC4CC4)cc3)[C@@H]2C1	-54	.	-1	.	.	.	.
CN1C[C@@H]2[C@H](c3ccccc31)[C@H](CO)N2Cc1ccccc1Cl	-2	32	1	.	.	.	.
C[C@H]1CN([C@@H](C)CO)C(=O)CCCn2cc(nn2)CO[C@@H]1CN(C)C(=O)Nc1ccc(C(C)(C)C)cc1	-2	-5	1	.	.	.	.
CN(C)C(=O)C[C@@H]1CC[C@@H]2[C@H](COc3ccc(NC(=O)C4CCOCC4)cc3C(=O)N2C)O1	14	-34	-4	.	.	.	.
CCCN(C)C[C@H]1OCCCC[C@H](C)Oc2ccc(NC(=O)CCCN(C)C)cc2C(=O)N([C@H](C)CO)C[C@@H]1C	-1	34	-2	.	.	.	.
CC(C)(C)[S@@](=O)N1Cc2cc(C(=O)NCc3ccncc3)nc(-c3cccc(-c4ccncc4)c3)c2[C@H]1CCO	-35	32	.	.	.	.	.
C[C@@H]1CN([C@@H](C)CO)C(=O)c2cc(NC(=O)CCCCCC(=O)Nc3ccccc3N)ccc2O[C@@H]1CN(C)S(=O)(=O)c1ccc(Cl)cc1	-55	.	0	.	.	.	.
C[C@H](CO)N1C[C@H](C)[C@@H](CN(C)C(=O)Nc2ccccc2)OCc2cn(nn2)CCCC1=O	8	127*!	-1	-25	-14	-10	-1
CCCN(C)C[C@H]1OCCCC[C@H](C)Oc2ccc(NC(=O)Nc3ccc(C(F)(F)F)cc3)cc2C(=O)N([C@@H](C)CO)C[C@H]1C	-69	54	-31	.	.	.	.
CC(C)CC#Cc1ccc2c(c1)O[C@@H](CN(C)C(=O)NC(C)C)[C@H](C)CN([C@H](C)CO)S2(=O)=O	-15	51	.	.	.	.	.
COc1ccc(S(=O)(=O)N[C@H]2CC[C@@H](CC(=O)N3CCC(Cc4ccccc4)CC3)O[C@@H]2CO)cc1	-1	19	-14	.	.	.	.
C[C@@H]1CN([C@H](C)CO)S(=O)(=O)c2ccc(C#Cc3ccccn3)cc2O[C@@H]1CN(C)Cc1ccccc1	-20	101*	-1	73	53	4	99*
CS(=O)(=O)Nc1ccc2c(c1)[C@H]1C[C@H](CC(=O)NCCN3CCCCC3)O[C@@H](CO)[C@H]1O2	22	.	-4	.	.	.	.
CNC[C@H]1Oc2cc(C#Cc3ccccc3F)ccc2S(=O)(=O)N([C@H](C)CO)C[C@@H]1C	2	.	11	.	.	.	.
COc1cccc(-c2ccc3c(c2)O[C@H](CN(C)C(=O)C2CCCCC2)[C@@H](C)CN([C@H](C)CO)S3(=O)=O)c1	-64	99*	3	101*	78	28	43*
SMILES	Pf Dd2 inh	T cruzi growth-1	C diff HTS	T cruzi growth-2	T cruzi growth-3	NIH3T3 tox	NIH3T3 tox 2
CN(C)CC(=O)N1CCCCN2[C@H](CO)[C@H](c3ccc(/C=C/c4ccccc4)cc3)[C@@H]2C1	-2	101*	1	112*	110*	89*	104*
CC=Cc1ccc2n(c1=O)C[C@H]1[C@H](CO)[C@@H](C(=O)NCCC)[C@@H]2N1CCC(F)(F)F (mixture of isomers)	7	20	-10	.	.	.	.
C[C@@H](NC(=O)[C@H]1[C@H](CO)[C@H]2Cn3c(ccc(-c4cccnc4)c3=O)[C@H]2N1C)c1ccccc1	-3	38	3	.	.	.	.
COc1ccc(S(=O)(=O)Nc2ccc3c(c2)C(=O)N([C@@H](C)CO)C[C@H](C)[C@H](CN(C)Cc2ccc4c(c2)OCO4)OCCCC[C@@H](C)O3)cc1	-63	86	-4	.	.	.	.
CCc1cnc(N2[C@H](CO)[C@@H](c3ccc(C4=CCCCC4)cc3)[C@@H]2C#N)s1	11	72	6	.	.	.	.
CCC(=O)Nc1ccc2c(c1)C(=O)N(C)C[C@@H](OC)[C@@H](C)CN(C(=O)Cc1ccccn1)[C@@H](C)CO2	-13	39	.	.	.	.	.
C[C@H](CO)N1C[C@H](C)[C@@H](CN(C)S(=O)(=O)c2ccc(Cl)cc2)OCCCC[C@H](C)Oc2ccc(NS(=O)(=O)c3ccccc3)cc2C1=O	-67	.	-3	.	.	.	.
COc1cccc(S(=O)(=O)N[C@@H]2CC[C@@H](CCn3cc(-c4ccccc4OC)nn3)O[C@H]2CO)c1	-48	-1	-3	.	.	.	.
O=C(C[C@H]1C=C[C@@H](NC(=O)C2CCC2)[C@H](CO)O1)NCC1CC1	14	0	0	.	.	.	.
CCCC#Cc1ccc([C@H]2[C@@H](C#N)N(C(=O)CN3CCOCC3)[C@@H]2CO)cc1	9	105*	6	98*	52	-12	4
C[C@H]1CN([C@@H](C)CO)C(=O)c2cc(NS(=O)(=O)c3ccc(F)cc3)ccc2O[C@@H]1CN(C)Cc1ccc(Cl)c(Cl)c1	-7	?	45	101*	73	25	98*
CCN1[C@@H]2c3ccc(C4=CCCCC4)c(=O)n3C[C@H]1[C@H](CO)[C@H]2C(=O)N1CCOCC1	.	17	-2	.	.	.	.
C[C@H]1CN([C@@H](C)CO)C(=O)c2cc(C#Cc3ccccc3F)cnc2O[C@@H]1CN(C)S(=O)(=O)c1ccccc1F	-44	115*	-11	111*	76	26	43*
CN1C(=O)c2cc(NC(=O)c3ccc(F)c(F)c3)ccc2OC[C@@H]2O[C@@H](CC(=O)N[C@H]3CCN(Cc4ccccc4)C3)CC[C@H]21	.	99*	7	?	84	-19	-1
